{
  "source": "the supplement of paper PMC11001985",
  "note": "Unmarked numbers belong to inactive results.",
  "data": [
    {"compound": "C#CCNC(=O)CCSSCCC(=O)NCCc1ccc(C=O)c(C=O)c1", "test": "lysine labeling ratio R10:1 (500 µM / 50 µM probe), SILAC-ABPP in living cells; higher = lower intrinsic lysine reactivity toward the probe, active = 2 or less", "settings": "HeLa; probe concentrations 500 vs 50 µM", "outline": "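R, given per lysine, is the filtered median high-probe/low-probe MS1 peptide ratio, with the median then taken across forward and reverse replicates. Cells were living SILAC light and heavy HeLa cells in PBS at room temperature, labelled with 50 µM or 500 µM of an alkyne-tagged, disulfide-linked lysine probe. The ceiling applied is 20.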", "values": [
      {"target": "ROBO1 (lysine site: K733) (UniProt Q9Y6N7)", "lysine labeling ratio R10:1": 5.78},
      {"target": "UniProt P25705 (lysine site: K194)", "lysine labeling ratio R10:1": "1.81 (active)"},
      {"target": "ACSL3 (lysine site: K422) (UniProt O95573)", "lysine labeling ratio R10:1": "1.49 (active)"},
      {"target": "ATAD3B (lysine site: K104) (UniProt Q5T9A4)", "lysine labeling ratio R10:1": "0.547 (active)"},
      {"target": "UniProt Q9NYQ6 (lysine site: K324)", "lysine labeling ratio R10:1": "0.873 (active)"},
      {"target": "GBE1 (lysine site: K554) (UniProt Q04446)", "lysine labeling ratio R10:1": "0.937 (active)"},
      {"target": "UniProt P61026 (lysine site: K136)", "sequence (P61026 whole entry)": "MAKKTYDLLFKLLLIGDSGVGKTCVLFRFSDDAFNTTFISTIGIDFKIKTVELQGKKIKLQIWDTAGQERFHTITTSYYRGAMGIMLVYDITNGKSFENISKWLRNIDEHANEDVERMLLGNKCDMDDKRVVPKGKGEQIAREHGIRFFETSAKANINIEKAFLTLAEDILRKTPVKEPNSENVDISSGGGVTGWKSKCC", "lysine labeling ratio R10:1": "1.9 (active)"},
      {"target": "UniProt Q6PIU2 (lysine site: K359)", "lysine labeling ratio R10:1": "1.48 (active)"},
      {"target": "FLNA (lysine site: K2417) (UniProt P21333)", "lysine labeling ratio R10:1": 4.07},
      {"target": "SDC4 (lysine site: K104) (UniProt P31431)", "sequence (P31431 whole entry)": "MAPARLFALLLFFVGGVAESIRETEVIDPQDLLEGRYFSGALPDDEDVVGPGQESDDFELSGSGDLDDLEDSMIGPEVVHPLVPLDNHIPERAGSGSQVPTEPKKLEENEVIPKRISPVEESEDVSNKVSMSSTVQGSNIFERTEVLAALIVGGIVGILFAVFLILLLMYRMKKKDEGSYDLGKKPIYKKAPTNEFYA", "lysine labeling ratio R10:1": 3.81},
      {"target": "SUB1 (lysine site: K53) (UniProt P53999)", "lysine labeling ratio R10:1": 9.37},
      {"target": "UniProt Q5XKE5 (lysine site: K253)", "lysine labeling ratio R10:1": 2.87},
      {"target": "PTPRF (lysine site: K906) (UniProt P10586)", "sequence (P10586 whole entry)": "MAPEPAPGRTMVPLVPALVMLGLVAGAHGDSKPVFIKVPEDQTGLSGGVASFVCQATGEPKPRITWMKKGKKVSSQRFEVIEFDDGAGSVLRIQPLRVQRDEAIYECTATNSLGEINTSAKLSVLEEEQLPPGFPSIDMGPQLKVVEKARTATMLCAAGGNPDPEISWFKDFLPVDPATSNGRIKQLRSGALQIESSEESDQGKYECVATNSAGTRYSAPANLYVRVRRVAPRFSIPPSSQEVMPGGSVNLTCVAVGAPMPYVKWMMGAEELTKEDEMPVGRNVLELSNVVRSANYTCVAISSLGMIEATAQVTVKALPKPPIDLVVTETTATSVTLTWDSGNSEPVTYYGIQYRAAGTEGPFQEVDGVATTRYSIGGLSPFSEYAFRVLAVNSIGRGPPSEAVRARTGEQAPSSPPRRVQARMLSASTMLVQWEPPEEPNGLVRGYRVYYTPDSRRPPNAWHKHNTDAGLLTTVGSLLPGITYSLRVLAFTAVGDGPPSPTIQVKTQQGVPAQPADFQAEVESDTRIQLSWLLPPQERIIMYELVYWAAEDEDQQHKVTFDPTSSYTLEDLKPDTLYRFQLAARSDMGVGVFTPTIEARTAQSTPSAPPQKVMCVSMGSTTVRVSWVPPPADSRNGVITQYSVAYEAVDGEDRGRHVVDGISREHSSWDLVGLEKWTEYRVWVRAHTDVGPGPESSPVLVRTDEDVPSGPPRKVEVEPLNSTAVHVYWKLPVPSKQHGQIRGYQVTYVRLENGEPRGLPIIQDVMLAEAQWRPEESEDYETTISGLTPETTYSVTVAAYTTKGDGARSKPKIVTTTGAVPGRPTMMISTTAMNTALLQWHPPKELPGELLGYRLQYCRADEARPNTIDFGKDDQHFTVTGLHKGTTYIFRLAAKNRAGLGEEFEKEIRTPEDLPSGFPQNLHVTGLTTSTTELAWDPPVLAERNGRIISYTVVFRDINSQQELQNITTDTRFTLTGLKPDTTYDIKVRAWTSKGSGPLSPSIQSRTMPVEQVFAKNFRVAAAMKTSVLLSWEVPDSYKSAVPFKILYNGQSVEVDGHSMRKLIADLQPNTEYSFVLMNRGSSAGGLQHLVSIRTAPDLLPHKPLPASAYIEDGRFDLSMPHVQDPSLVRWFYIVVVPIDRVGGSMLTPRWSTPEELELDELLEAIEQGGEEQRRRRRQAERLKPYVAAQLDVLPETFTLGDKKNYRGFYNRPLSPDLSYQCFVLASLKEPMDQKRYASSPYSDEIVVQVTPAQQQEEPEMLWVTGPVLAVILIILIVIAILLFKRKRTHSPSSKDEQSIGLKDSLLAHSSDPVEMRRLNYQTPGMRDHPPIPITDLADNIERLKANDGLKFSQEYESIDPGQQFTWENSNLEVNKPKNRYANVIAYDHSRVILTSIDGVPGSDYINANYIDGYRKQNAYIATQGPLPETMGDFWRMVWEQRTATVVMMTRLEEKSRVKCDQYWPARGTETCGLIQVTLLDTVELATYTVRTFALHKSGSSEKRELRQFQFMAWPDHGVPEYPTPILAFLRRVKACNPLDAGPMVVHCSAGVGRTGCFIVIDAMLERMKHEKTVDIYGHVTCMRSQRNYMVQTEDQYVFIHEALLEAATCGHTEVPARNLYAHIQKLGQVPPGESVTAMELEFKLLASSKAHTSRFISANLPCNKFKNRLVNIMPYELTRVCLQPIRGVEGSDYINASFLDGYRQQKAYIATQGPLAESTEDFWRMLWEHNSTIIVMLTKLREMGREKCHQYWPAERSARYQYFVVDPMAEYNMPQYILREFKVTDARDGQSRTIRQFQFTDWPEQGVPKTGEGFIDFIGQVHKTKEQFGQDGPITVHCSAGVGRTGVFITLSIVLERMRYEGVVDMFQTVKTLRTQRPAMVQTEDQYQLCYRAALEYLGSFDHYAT", "lysine labeling ratio R10:1": 4.94},
      {"target": "UniProt P62888 (lysine site: K44)", "lysine labeling ratio R10:1": 2.17},
      {"target": "PTGFRN (lysine site: K522) (UniProt Q9P2B2)", "lysine labeling ratio R10:1": 2.13},
      {"target": "FAT4 (lysine site: K3828) (UniProt Q6V0I7)", "lysine labeling ratio R10:1": 5.8},
      {"target": "MSN (lysine site: K316) (UniProt P26038)", "sequence (P26038 whole entry)": "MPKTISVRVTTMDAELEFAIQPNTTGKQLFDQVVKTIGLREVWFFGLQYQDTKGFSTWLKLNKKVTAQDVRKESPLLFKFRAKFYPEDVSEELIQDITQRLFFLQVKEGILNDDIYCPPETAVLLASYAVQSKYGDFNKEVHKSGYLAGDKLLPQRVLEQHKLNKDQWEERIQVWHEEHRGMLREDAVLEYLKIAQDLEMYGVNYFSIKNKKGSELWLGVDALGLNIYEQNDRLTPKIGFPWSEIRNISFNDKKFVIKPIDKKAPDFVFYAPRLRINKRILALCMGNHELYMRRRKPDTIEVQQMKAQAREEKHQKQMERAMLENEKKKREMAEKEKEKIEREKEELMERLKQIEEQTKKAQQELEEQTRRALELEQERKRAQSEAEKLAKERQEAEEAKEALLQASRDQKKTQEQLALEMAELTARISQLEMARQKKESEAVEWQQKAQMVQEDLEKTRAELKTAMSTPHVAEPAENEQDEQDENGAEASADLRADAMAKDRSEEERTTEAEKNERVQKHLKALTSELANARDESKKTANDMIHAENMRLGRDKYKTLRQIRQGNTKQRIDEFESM", "lysine labeling ratio R10:1": "1.47 (active)"},
      {"target": "UniProt P05787 (lysine site: K198)", "lysine labeling ratio R10:1": 7.97},
      {"target": "RPL4 (lysine site: K182) (UniProt P36578)", "lysine labeling ratio R10:1": "1.85 (active)"},
      {"target": "LAMB1 (lysine site: K1579) (UniProt P07942)", "lysine labeling ratio R10:1": 2.82},
      {"target": "NUMA1 (lysine site: K891) (UniProt Q14980)", "sequence (Q14980 whole entry)": "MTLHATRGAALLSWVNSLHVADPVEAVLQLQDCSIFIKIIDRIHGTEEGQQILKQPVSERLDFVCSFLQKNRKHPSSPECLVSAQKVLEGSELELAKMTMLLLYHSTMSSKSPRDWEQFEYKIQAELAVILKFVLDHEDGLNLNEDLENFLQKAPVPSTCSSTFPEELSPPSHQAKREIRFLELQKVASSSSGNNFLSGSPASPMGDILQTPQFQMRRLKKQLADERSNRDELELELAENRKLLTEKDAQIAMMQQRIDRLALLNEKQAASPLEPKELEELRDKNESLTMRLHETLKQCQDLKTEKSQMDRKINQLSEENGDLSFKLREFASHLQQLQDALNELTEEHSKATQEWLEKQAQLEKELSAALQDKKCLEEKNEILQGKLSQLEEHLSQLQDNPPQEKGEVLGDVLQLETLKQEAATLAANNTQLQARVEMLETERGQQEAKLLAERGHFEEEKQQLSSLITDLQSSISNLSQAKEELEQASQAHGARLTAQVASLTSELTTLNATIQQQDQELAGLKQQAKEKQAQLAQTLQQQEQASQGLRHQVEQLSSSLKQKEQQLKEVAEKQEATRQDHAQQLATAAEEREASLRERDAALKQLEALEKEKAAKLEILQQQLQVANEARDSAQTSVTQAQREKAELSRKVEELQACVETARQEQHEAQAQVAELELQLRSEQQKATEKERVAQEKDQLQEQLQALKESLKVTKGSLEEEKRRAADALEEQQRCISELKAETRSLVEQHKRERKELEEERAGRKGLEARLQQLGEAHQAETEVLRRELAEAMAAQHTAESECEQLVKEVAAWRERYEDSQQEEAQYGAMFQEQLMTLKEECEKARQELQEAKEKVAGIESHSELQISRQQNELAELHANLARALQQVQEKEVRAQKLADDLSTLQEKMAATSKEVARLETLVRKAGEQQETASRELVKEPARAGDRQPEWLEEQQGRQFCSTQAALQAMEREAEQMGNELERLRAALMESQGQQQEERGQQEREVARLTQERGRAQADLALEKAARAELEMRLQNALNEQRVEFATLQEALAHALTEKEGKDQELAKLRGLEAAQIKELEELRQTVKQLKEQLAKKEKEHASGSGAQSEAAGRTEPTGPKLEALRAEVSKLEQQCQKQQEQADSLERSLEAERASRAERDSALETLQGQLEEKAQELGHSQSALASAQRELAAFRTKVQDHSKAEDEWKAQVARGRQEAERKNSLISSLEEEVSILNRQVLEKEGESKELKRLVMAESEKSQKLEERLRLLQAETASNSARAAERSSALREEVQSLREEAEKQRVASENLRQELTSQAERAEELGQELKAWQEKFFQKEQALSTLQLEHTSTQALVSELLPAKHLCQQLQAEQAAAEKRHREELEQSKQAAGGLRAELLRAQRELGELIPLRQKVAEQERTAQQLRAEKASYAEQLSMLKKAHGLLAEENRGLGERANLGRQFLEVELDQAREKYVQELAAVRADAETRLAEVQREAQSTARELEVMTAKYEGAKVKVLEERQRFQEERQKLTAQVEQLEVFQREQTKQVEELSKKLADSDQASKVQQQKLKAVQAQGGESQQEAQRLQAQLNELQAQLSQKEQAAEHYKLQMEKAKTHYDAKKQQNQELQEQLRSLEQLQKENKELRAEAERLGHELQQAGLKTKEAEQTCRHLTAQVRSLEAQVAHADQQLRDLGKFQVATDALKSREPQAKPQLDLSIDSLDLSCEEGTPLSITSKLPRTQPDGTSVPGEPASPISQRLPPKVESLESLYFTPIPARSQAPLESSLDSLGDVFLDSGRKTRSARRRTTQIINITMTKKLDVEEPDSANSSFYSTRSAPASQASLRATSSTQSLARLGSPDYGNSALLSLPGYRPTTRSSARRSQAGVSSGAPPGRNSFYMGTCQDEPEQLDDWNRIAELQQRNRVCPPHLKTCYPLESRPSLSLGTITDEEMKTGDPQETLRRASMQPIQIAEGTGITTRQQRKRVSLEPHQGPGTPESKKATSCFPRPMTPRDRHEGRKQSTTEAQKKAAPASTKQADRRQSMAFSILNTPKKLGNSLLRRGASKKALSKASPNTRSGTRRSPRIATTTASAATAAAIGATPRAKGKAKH", "lysine labeling ratio R10:1": "1.87 (active)"},
      {"target": "L1CAM (lysine site: K119) (UniProt P32004)", "lysine labeling ratio R10:1": 3.56},
      {"target": "ITGA6 (lysine site: K615) (UniProt P23229)", "lysine labeling ratio R10:1": 6.91}
    ]}
  ]
}
